This is a sample that favours compounds with a hit; in the whole collection about 7.4% have one here.
NPC1 promoter act: qHTS Assay for NPC1 Promoter Activators. Huh7 NPC1 promoter luciferase reporter, 24 h. hit rate 2.4% among 320,000. Potency, µM (top dose mostly 9.22 µM), without a hit: at the top dose activation, usual class: activators. AID 485313, 2010; further: % of control where 0% means no effect; nearly all actives have a fitted effect of over 60% in size
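Luminescence from an NPC1 promoter-driven luciferase reporter in stably transfected Huh7 cells was measured after 24 h compound treatment at 37 °C, followed by 10 min ambient incubation with luciferase detection reagent.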
Rab9 prom act: qHTS Assay for Rab9 Promoter Activators; Huh7 Rab9 promoter-luciferase reporter, luminescence, 24 h; Potency, µM (top dose mostly 9.22 µM), for inactives: top-dose activation, negative = inhibition, usual class: activators; hit rate 2.8% among 320,000; further: % of control where 0% means no effect; nearly all actives have a fitted effect of over 60% in size
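Huh7 cells stably carrying a Rab9 promoter-luciferase reporter, 1500 cells per well in OP-MEM I with 10% FBS, treated with compound 24 hours at 37C. Luciferase activity read by luminescence after 10 minutes with Amplite reagent.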
Luc counter: Counterscreen for Luciferase (Kinase-Glo TM) Inhibition | Luciferin 4-monooxygenase (Photuris pensylvanica), Q27757 | Kinase-Glo luciferase, ATP luminescence, 8 min | Potency, µM (titrated, usually from 38.3 µM), inactives show at the top dose activity change, negative = inhibition, usual class: inhibitors | hit rate 0.28% among 200,000 | AID 1379, 2008; further: on the % scale 0 is the no-effect control and ±100 the full control effect; nearly all actives have a fitted effect of over 60% in size
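Compounds were added to a substrate mix at pH 7.2 (50 mM imidazole, 10 uM ATP, within the enzyme's linear range), followed by Kinase-Glo detection reagent; luminescence was measured after 8 minutes at ambient temperature.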
ELG1 genotoxic: qHTS screen for small molecules that induce genotoxicity in human embryonic kidney (HEK293T) cells expressing luciferase-tagged ELG1; HEK293T ELG1-luciferase reporter, luminescence, 16 h; Potency, µM (series often up to 46 µM), without a hit: at the highest dose activity change, positive = activation, actives largely listed as activators; hit rate 1.3% among 330,000; AID 504466, 2011; further: % of control where 0% means no effect; nearly all actives have a fitted effect of over 60% in size
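Reporter readout depends on ELG1 protein level, which increases with genetic stress. After 16 hr compound exposure at 37 °C, luciferase activity was quantified using ONE-Glo.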
FLuc modulator: qHTS profiling assay for firefly luciferase inhibitor/activator using purifed enzyme and Km concentrations of substrates (counterscreen for miR-21 project) | purified FLuc, Km substrates, luminescence inhibition | Potency, µM (doses to about 57.5 µM), for inactives: at the highest dose activity change, negative = inhibition, usual class: inhibitors | hit rate 6.9% among 360,000 | AID 588342, 2011;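 further: plate controls were vehicle for no effect and reference inhibitor for full effect; nearly all actives have a fitted effect of over 55% in size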
Target sequence (P08659 whole entry, looked up): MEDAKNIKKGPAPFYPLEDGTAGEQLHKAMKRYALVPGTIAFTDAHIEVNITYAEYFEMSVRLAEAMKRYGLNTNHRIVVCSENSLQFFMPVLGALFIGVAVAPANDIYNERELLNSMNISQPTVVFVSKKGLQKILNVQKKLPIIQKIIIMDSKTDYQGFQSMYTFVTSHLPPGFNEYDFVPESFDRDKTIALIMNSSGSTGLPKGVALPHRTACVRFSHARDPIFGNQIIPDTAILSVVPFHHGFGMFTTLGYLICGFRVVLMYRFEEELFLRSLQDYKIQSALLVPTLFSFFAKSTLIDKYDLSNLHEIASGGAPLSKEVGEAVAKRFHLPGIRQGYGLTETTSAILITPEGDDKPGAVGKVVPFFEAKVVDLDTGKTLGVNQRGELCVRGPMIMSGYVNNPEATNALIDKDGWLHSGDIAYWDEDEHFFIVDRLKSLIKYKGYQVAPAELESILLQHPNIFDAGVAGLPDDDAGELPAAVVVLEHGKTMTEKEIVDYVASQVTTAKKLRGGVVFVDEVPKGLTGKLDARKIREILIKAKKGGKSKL
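Purified P. pyralis luciferase (10nM final) with 10uM D-luciferin and 10uM ATP (Km levels) in 50mM Tris acetate pH 7.5, 10mM Mg acetate, 0.01% Tween-20, 0.05% BSA; qHTS 6-point titration, ~60 µM downward; luminescence read.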
SMN2 splice up: qHTS Assay for Enhancers of SMN2 Splice Variant Expression. Potency, µM (series often up to 46.1 µM), inactives show at the highest dose activity change, positive = activation, usual class: activators. hit rate 2.8% among 210,000. HEK293 SMN2-luciferase splicing reporter, luminescence, 30-36 h; further: % of control where 0% means no effect; nearly all actives have a fitted effect of over 55% in size
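HEK293 cells carry an SMN2 […]–luciferase reporter in which exon 7 inclusion puts luciferase in frame. Cells were plated 10-12 h before compound addition, then incubated 30-36 h at 37C. ONE-Glo luminescence was read; sodium butyrate at 4.5 mM final served as control.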
An asterisk follows results filed as active; ? = inconclusive; / = no result shown; [ ] = another dose, or the depositor's remark. The call rests on the fitted dose curve; in most records, active means well fitted curve in the direction sought with a large enough effect; inconclusive means small, poorly fitted or top-dose-only effect, or another doubt; inactive means no such curve, though single readings can be large; an effect the other way counts as inactive or inconclusive. Potency means the concentration at half of the fitted maximal effect.

SMILES	NPC1 promoter act	Rab9 prom act	Luc counter	ELG1 genotoxic	FLuc modulator	SMN2 splice up
COc1ccc(-c2csc(-n3cccn3)n2)cc1	2.51µM*	1.41µM*	/	?	3.79µM*	/
CSCC[C@H](NC(=O)[C@@H]1Cc2ccccc2CN1)C(=O)Nc1ccc2c(c1)OCCO2	?	?	/	?	15.1µM*	/
CC(NC(=O)c1cc(COc2c(F)cccc2F)on1)c1cnn(-c2ccccc2)c1 (centres undefined)	23.4%	?	-0.3%	18.2%	16.9µM*	/
COc1cccc(O)c1CN1CCC(n2nccc2NC(=O)c2ccc3c(c2)OCO3)CC1	-0.6%	2.8%	/	-3.7%	4.5%	/
Cc1noc(C)c1COc1cccc(C(=O)Nc2ccc(Br)cc2F)c1	/	/	/	8.4%	/	/
Cc1ccc(NC(=O)O/N=C/c2c(C)nn(C(C)(C)C)c2C)cc1Cl	-35.2%	-43.7%	/	-11.8%	0.135µM*	/
CC(/C=C/c1ccccc1)=N\Nc1nc(-c2ccccc2)cs1	-4.0%	-3.6%	1.5%	-8.0%	3.6%	-22.9%
COc1ccc(N2CC(NC(=O)N3CCN(C(=O)c4ccco4)CC3)CC2=O)cc1OC (centres undefined)	-0.8%	0.3%	/	-1.8%	-0.2%	/
O=C(NC1CC(=O)N(c2cccc(F)c2)C1)C1CCCC1 (centres undefined)	/	/	/	/	3.1%	/
Cc1ccc(O)c(-c2cc(C(=O)Nc3cccnc3)[nH]n2)c1	2.82µM*	2.24µM*	/	?	5.36µM*	/
O=C(Nc1cccc(NC(=O)c2ccco2)c1)c1ccc([N+](=O)[O-])cc1	-2.9%	-7.4%	/	-2.3%	2.6%	/
O=C1C2CCC(C2)[C@@H]2CCCCN12 (some centres undefined)	/	/	-0.2%[39.9 µM]	/	/	/
Cc1cccc(CNC(=O)c2ccc(Cn3c(SCc4ccccc4)nc4cccnc43)cc2)c1	/	/	/	/	9.53µM*	/
Cc1cc(C)c2nc(-c3ccccn3)cc(C(=O)Nn3cnnc3)c2c1	-2.6%	1.9%	0.5%	-0.5%	19µM*	-0.1%
Clc1ccc(Nc2nc(C3CC3)cs2)cc1	3.16µM*	1.58µM*	1.2%	6.51µM*	7.57µM*	11.2µM*
COc1ccc(C(=O)Nc2nc(C)c(C)s2)cc1OC	?	?	6.3%	?	13.5µM*	?
CN(C)CCNC(=O)c1nn(C)c2c1CCc1ccccc1-2	0.4%	1.5%	/	0.4%	-1.1%	/
COc1ccc(CNC(=O)C2CCC(CNc3c(N4CCC(C)CC4)c(=O)c3=O)CC2)cc1 (centres undefined)	-2.5%	-1.9%	/	7.2%	3.8%	/
C/C=C/CSc1nc2c(c(=O)[nH]c(=O)n2C)n1Cc1ccc(C)cc1	0.3%	0.0%	2.4%	20.6µM*	2.0%	-3.3%
Cc1ccc(C(=O)/C=C2/NC(=O)CS2)cc1	24.6%	?	-3.1%	16.6%	6.75µM*	20µM*
C[C@H](CO)N1C[C@H](C)[C@@H](CN(C)S(=O)(=O)c2ccccc2)Oc2ccc(NC(=O)CCC(F)(F)F)cc2C1=O	/	/	/	-0.7%	/	/
CCc1cc(=O)oc2c3c(c(Cl)cc12)OCN(Cc1cccc(OC)c1)C3	/	/	/	/	-14.2%	-6.8%
Cc1c(C(=O)/C=C/c2cccs2)oc2ccc(F)cc12	3.98µM*	3.98µM*	-3.3%	?	0.675µM*	-13.6%
COC(=O)c1ccc(OC)c(CN2C(=O)N(c3ccc(C(C)=O)cc3)S(=O)(=O)c3ccccc32)c1	/	/	/	/	6.7%	/
COC(=O)c1ccc(NS(=O)(=O)c2cc(-c3cc(C)no3)ccc2OC)cc1	-31.8%	?	/	1.9%[9.26 µM]	0.3%	/
CC(Cc1cccs1)NC(=O)Nc1ccc(Cl)c(Cl)c1 (centres undefined)	?	?	2.9%	2.2%	21.3µM*	5.8%
O=C(Nc1nc2ccc(S(=O)(=O)N3CCOCC3)cc2s1)c1cccs1	26.9%	27.9%	/	3.0%	19µM*	/
O=C(NCCN1C(=O)C2C3C=CC(C3)C2C1=O)Nc1cccnc1 (centres undefined)	0.7%	-4.1%	0.1%	3.9%	-3.0%	-24.1%
